# Experimental data from PubChem BioAssay.
# Where “and” joins values, the source holds several entries; their conditions need not be identical. Equal values may be shown once.
# System: PRMT1 (protein arginine N-methyltransferase 1)
# Experiment: PRMT1 binders on small-molecule microarrays, primary screen, biochemical, small-molecule microarray, 635 nm fluorescence (AID 1088)
# Details: small-molecule microarray binding, higher = more signal
row,Compound,composite z-score
1,C=CCN(CCCC)C(=O)C1N(c2ccc(CCO)cc2)C(=O)C2C(C(=O)O)C3C=CC21O3 (stereo not given),0.0734 and -0.79
2,COC(=O)C1=C(C)N(Cc2ccccc2)C2=C3C(=O)N(c4ccccc4)C(=O)[C@@H]3[C@@](O)(C(=O)OC)C(=O)N2[C@@H]1c1ccccc1,0.345 and 1.13
3,CCC[C@@H]1C[C@@]1(CCC)[C@@H](NC(=O)c1ccc(-c2ccccc2)cc1)c1cccc(Cl)c1,-0.13 and -0.434
4,C=CCN(C(=O)C(c1cccs1)N(C(=O)/C=C\C(=O)O)c1ccc(CCO)cc1)C(C)(C)C (stereo not given),-0.417 and -0.231
5,C=CCN(Cc1ccccc1)C(=O)C1N(CCCCCCO)C(=O)C2C(C(=O)O)C3C=CC21O3 (stereo not given),-0.487 and -1.4
6,COc1ccc(COC(=O)NN=C2C[C@@H](O)[C@@H](O)[C@@H]3[C@@H]4C(=O)N(C(C)(C)C)C(=O)[C@@H]4CC[C@H]23)cc1,1.28
7,O=C1NC(=O)C2C1C=CC(C(O)c1ccc([N+](=O)[O-])cc1)N2Nc1ccc(Cl)cc1Cl (stereo not given),0.551 and 0.395
8,COC(=O)C1=C(C)N(Cc2ccccc2)C2=C3C(=O)CCC[C@@H]3[C@@](O)(C(=O)OC)C(=O)N2[C@@H]1c1ccccc1,0.749 and -0.121
9,C[N+](C)(C)CCCCNC(=O)[C@H]1C[C@H]2C(=O)N[C@@H](CCCC[N+](C)(C)C)C(=O)N2[C@H]1c1cccc(OCCO)c1,1.04 and 1.57
10,C=CCN(CCCCC)C(=O)C1N(c2ccc(CCO)cc2)C(=O)C2C(C(=O)O)C3C=CC21O3 (stereo not given),-0.303 and -0.476
11,CC(C)C(=O)N[C@@H]1CCCN1C(=O)C=Cc1ccccc1,0.731
12,C[C@@H](ON=C1[C@H]2CCn3c(=O)n(-c4ccccc4)c(=O)n3[C@H]2[C@H](O)[C@@H]2O[C@H]12)c1cn([C@H](CO)Cc2ccccc2)nn1,0.587
13,C=CCN1C(=O)[C@]2(O[C@H](CCn3cc(CCO)nn3)[C@@H]([Si](C)(C)c3ccc(OC)cc3)[C@@H]2C)c2cc(N3C(=O)c4cccc5cccc3c45)ccc21,1.27 and 1.46
14,COC(=O)[C@@]1(Cc2ccc(F)cc2)[C@H]2c3cc(C(=O)N4CCCC4)n(Cc4c(CO)[nH]cc(C)c4=O)c3C[C@H]2CN1C(=O)c1ccccc1,0.519 and 0.355
15,C=CCN(CCCCC)C(=O)C1N(c2c(Cl)cccc2CO)C(=O)C2C(C(=O)O)C3C=CC21O3 (stereo not given),0.0842 and -0.629
16,C=CCN(C(=O)C1N(c2c(Cl)cccc2CO)C(=O)C2C(C(=O)O)C3C=CC21O3)C(C)(C)C (stereo not given),-0.17 and -0.656
17,COC(=O)[C@@]1(Cc2ccc(OC)cc2)[C@H]2c3cc(C(=O)N(C)C)n(Cc4ccc(O)c(OC)c4)c3C[C@H]2CN1C(=O)c1ccccc1,-0.406 and 0.571
18,C=CCN(C(=O)C1N(C(C)(C)CO)C(=O)C2C(C(=O)O)C3C=CC21O3)c1ccc(OC)cc1 (stereo not given),-0.504 and -1.28
19,C[N+](C)(C)CCCCNC(=O)[C@@H]1C[C@@H]2C(=O)N[C@@H](CCCC[N+](C)(C)C)C(=O)N2[C@@H]1c1cccc(OCCO)c1,1.53 and 0.995
20,CCCC[C@@H]1CN2[C@@H](CC[C@@H](C)[C@@H]2c2ccc(Br)cc2)C(=O)O1,1.38 and 0.811

row,Compound,composite z-score
1,CCN1C(=O)[C@H]2[C@H]3[C@H](O)[C@H](O)CC(=NOC)[C@@H]3CC[C@H]2C1=O,-1.1
2,C=C[C@H](OC)[C@@H](O)c1ccc(OCCO)cc1,-0.801 and -0.822
3,COC(=O)C1=C(C)N(Cc2ccccc2)[C@]23O[C@](C(=O)OC)(C(=O)N2[C@@H]1c1ccccc1)[C@@H](c1ccccc1)[C@@H]3C(=O)c1ccccc1,0.618 and 0.917
4,CCOC(=O)[C@@H]1CC=C2CC1C(=O)N1CCC[C@@H]1[C@H]2O[Si](C)(C)C(C)(C)C (stereo not given in full),-0.884 and -1.29
5,CCOC(=O)[C@@H]1CC2O[C@]23C[C@@H]1C(=O)N1CCC[C@@H]1[C@H]3O[Si](C)(C)C(C)(C)C (stereo not given in full),-1.64 and -0.147
6,Cc1ccc(S(=O)(=O)OC[C@@H]2CN3[C@@H](CC[C@@H](C)[C@@H]3c3ccc(Br)cc3)C(=O)O2)cc1,0.353 and 1.4
7,COC(=O)C1=C(C)N(Cc2ccccc2)[C@]23O[C@](C(=O)OC)(C(=O)N2[C@@H]1c1ccccc1)[C@H]1C(=O)N(c2ccccc2)C(=O)[C@H]13,0.343 and -0.0383
8,CCOC(=O)c1ccc(NC(=O)O[C@H]2[C@H](OC(=O)Nc3ccccc3)[C@H](OC(=O)Nc3ccccc3)[C@@H](OC)O[C@@H]2CO)cc1,1.53
9,C[N+](C)(C)CCCCCCNC(=O)[C@H]1C[C@H]2C(=O)N[C@@H](CCCC[N+](C)(C)C)C(=O)N2[C@H]1c1ccc(O)cc1,0.258 and -0.147
10,Cc1ccc(S(=O)(=O)N[C@@H]2COC(=O)CC=C[C@@H](C)[C@@H]3C=C[C@H](O)[C@@H](COC(=O)CC=C[C@H]2C)O3)cc1,0.438 and 0.385
11,CCCNC(=O)OC[C@H]1O[C@H](CCON=C(C)CCC(=O)OC[C@H]2O[C@H](C#Cc3ccccc3)C=C[C@@H]2Oc2ccc(C)cc2)C=C[C@@H]1Oc1ccc(OC)cc1,-0.164
12,C=CCN(CCCC)C(=O)C1N(C(C)(C)CO)C(=O)C2C(C(=O)O)C3C=CC21O3 (stereo not given),-0.278 and -1.01
13,C=C[C@@H](C)[C@H](O)c1ccc(O)c2ccccc12,0.849 and -0.813
14,C=CCN(Cc1ccccc1)C(=O)C1N(C(C)(C)CO)C(=O)C2C(C(=O)O)C3C=CC21O3 (stereo not given),-1.67 and -1.32
15,C=CC[C@H](O)c1ccc(OCCO)cc1,-0.145 and -1.37
16,C=CCN(C(=O)C(c1cccs1)N(C(=O)/C=C\C(=O)O)c1ccc(CCO)cc1)c1ccc(OC)cc1 (stereo not given),-1.26 and -1.84
17,C=CC[C@@H](O)c1ccc(OCCO)cc1,0.347 and -0.516
18,C=CCN(C(=O)C1N(CCCCCCO)C(=O)C2C(C(=O)O)C3C=CC21O3)c1ccc(OC)cc1 (stereo not given),-0.176 and -1.86
19,COC(=O)C1=C(C)N(Cc2ccccc2)C2=C(C(=O)c3ccccc3)[C@H](c3ccccc3)[C@@](O)(C(=O)OC)C(=O)N2[C@@H]1c1ccccc1,0.518 and 0.722
20,Cc1ccc(S(=O)(=O)N[C@H]2COC(=O)[C@@H](C)COC(=O)[C@H](C)NC(=O)CC=C[C@H]2C)cc1,0.277
